# Laboratory results: paper PMC11006913
# Numbering of substitutions follows the chain as printed.
# Tests used:
# Test in all cases: PBM; 200 nM protein, PBS
# Settings in all cases: dsDNA, one strand shown
# [1] = target: NKX2-5 (Homo sapiens, UniProt P52952 125-210, R139K)
# [2] = target: HOXB4 (Homo sapiens, UniProt P17483 148-234)
# [3] = target: HOXB4 (Homo sapiens, UniProt P17483 148-234, V174I)
# [4] = target: NKX2-5 (Homo sapiens, UniProt P52952 125-210)
# [5] = target: T1, NKX2-4 (Homo sapiens, UniProt Q9H2Z4 175-261, P217L)
# T1 sequence: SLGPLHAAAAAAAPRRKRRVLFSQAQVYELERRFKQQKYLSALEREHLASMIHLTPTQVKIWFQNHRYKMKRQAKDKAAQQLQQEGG
# [6] = target: T2, VENTX (Homo sapiens, UniProt O95231 78-163, R121Q)
# T2 sequence: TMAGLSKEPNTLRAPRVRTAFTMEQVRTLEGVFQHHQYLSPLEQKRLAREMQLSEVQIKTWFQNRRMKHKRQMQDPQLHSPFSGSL
# [7] = target: T3, VENTX (Homo sapiens, UniProt O95231 78-163)
# T3 sequence: T2 sequence with Q44R
# [8] = target: T4, NKX2-4 (Homo sapiens, UniProt Q9H2Z4 175-261, T231S)
# T4 sequence: T1 sequence with L43P, T57S
# [9] = target: T5, VENTX (Homo sapiens, UniProt O95231 78-163, Y115F)
# T5 sequence: T2 sequence with Y38F, Q44R
# [10] = target: T6, NKX2-4 (Homo sapiens, UniProt Q9H2Z4 175-261)
# T6 sequence: T1 sequence with L43P
# [11] = target: T7, NKX2-6 (Homo sapiens, UniProt A6NCS4 118-204, R150C)
# T7 sequence: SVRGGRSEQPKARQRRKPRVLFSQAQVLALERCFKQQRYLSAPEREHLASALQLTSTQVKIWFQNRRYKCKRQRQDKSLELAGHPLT
# [12] = target: T8, NKX2-6 (Homo sapiens, UniProt A6NCS4 118-204)
# T8 sequence: T7 sequence with C33R
# [13] = target: T9, NKX2-4 (Homo sapiens, UniProt Q9H2Z4 175-261, R246Q)
# T9 sequence: T1 sequence with L43P, R72Q
# [14] = target: T10, NKX2-6 (Homo sapiens, UniProt A6NCS4 118-204, F151L)
# T10 sequence: T7 sequence with C33R, F34L
# [15] = target: NKX3-2 (Homo sapiens, UniProt P78367 192-278, P234S)
# [16] = target: NKX3-2 (Homo sapiens, UniProt P78367 192-278)
# [17] = target: ALX1 (Homo sapiens, UniProt Q15699 118-204, L144V)
# [18] = target: ALX1 (Homo sapiens, UniProt Q15699 118-204, L144R)
# [19] = target: ALX1 (Homo sapiens, UniProt Q15699 118-204)
# [20] = target: SHOX (Homo sapiens, UniProt O15266 103-189)
# Sequence of SHOX (O15266 103-189): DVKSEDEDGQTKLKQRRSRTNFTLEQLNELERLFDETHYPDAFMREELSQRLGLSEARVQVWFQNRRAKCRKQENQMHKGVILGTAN
# Sequence of NKX2-5 (Homo sapiens, UniProt P52952 125-210, R139K) (P52952 125-210 R139K): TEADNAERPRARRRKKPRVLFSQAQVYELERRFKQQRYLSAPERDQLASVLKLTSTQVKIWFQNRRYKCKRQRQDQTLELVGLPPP
# Sequence of NKX2-5 (Homo sapiens, UniProt P52952 125-210) (P52952 125-210): as the sequence (P52952 125-210 R139K) above, with K15R counted along it
# Sequence of NKX3-2 (Homo sapiens, UniProt P78367 192-278, P234S) (P78367 192-278 P234S): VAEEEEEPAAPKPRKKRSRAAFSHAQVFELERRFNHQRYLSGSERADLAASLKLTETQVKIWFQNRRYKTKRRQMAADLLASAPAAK
# Sequence of NKX3-2 (Homo sapiens, UniProt P78367 192-278) (P78367 192-278): as the sequence (P78367 192-278 P234S) above, with S43P counted along it
# Sequence of ALX1 (Homo sapiens, UniProt Q15699 118-204, L144V) (Q15699 118-204 L144V): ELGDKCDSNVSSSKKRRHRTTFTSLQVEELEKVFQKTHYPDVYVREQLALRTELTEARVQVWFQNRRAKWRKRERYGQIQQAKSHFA
# Sequence of ALX1 (Homo sapiens, UniProt Q15699 118-204, L144R) (Q15699 118-204 L144R): as the sequence (Q15699 118-204 L144V) above, with V27R counted along it
# Sequence of ALX1 (Homo sapiens, UniProt Q15699 118-204) (Q15699 118-204): as the sequence (Q15699 118-204 L144V) above, with V27L counted along it
# Sequence of HOXB4 (Homo sapiens, UniProt P17483 148-234) (P17483 148-234): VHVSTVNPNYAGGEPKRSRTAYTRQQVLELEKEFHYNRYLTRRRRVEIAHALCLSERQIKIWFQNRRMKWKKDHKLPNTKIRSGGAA
# Sequence of HOXB4 (Homo sapiens, UniProt P17483 148-234, V174I) (P17483 148-234 V174I): as the sequence (P17483 148-234) above, with V27I counted along it
sequence,measurement,setting,value
CACGCGTG,binding signal,[1],"8.8 upbm affinity estimate (log intensity, higher = more binding, comparable within an allelic series)"
same,binding signal,[2],"7.77 upbm affinity estimate (log intensity, higher = more binding, comparable within an allelic series)"
same,binding signal,[3],"7.9 upbm affinity estimate (log intensity, higher = more binding, comparable within an allelic series)"
same,binding signal,[4],"8.74 upbm affinity estimate (log intensity, higher = more binding, comparable within an allelic series)"
GCACTTAA,binding signal,[1],"13.1 upbm affinity estimate (log intensity, higher = more binding, comparable within an allelic series)"
same,binding signal,[5],"12.6 upbm affinity estimate (log intensity, higher = more binding, comparable within an allelic series)"
same,binding signal,[6],"10.2 upbm affinity estimate (log intensity, higher = more binding, comparable within an allelic series)"
same,binding signal,[7],"10.9 upbm affinity estimate (log intensity, higher = more binding, comparable within an allelic series)"
same,binding signal,[8],"13 upbm affinity estimate (log intensity, higher = more binding, comparable within an allelic series)"
same,binding signal,[9],"10.3 upbm affinity estimate (log intensity, higher = more binding, comparable within an allelic series)"
same,binding signal,[10],"12.5 upbm affinity estimate (log intensity, higher = more binding, comparable within an allelic series)"
same,binding signal,[11],"12 upbm affinity estimate (log intensity, higher = more binding, comparable within an allelic series)"
same,binding signal,[12],"13.8 upbm affinity estimate (log intensity, higher = more binding, comparable within an allelic series)"
same,binding signal,[13],"13.2 upbm affinity estimate (log intensity, higher = more binding, comparable within an allelic series)"
same,binding signal,[14],"11.6 upbm affinity estimate (log intensity, higher = more binding, comparable within an allelic series)"
same,binding signal,[15],"12.9 upbm affinity estimate (log intensity, higher = more binding, comparable within an allelic series)"
same,binding signal,[4],"13 upbm affinity estimate (log intensity, higher = more binding, comparable within an allelic series)"
same,binding signal,[16],"13.1 upbm affinity estimate (log intensity, higher = more binding, comparable within an allelic series)"
CCACTTTA,binding signal,[1],"12.7 upbm affinity estimate (log intensity, higher = more binding, comparable within an allelic series)"
same,binding signal,[5],"12.6 upbm affinity estimate (log intensity, higher = more binding, comparable within an allelic series)"
same,binding signal,[8],"13 upbm affinity estimate (log intensity, higher = more binding, comparable within an allelic series)"
same,binding signal,[10],"12.5 upbm affinity estimate (log intensity, higher = more binding, comparable within an allelic series)"
same,binding signal,[11],"12 upbm affinity estimate (log intensity, higher = more binding, comparable within an allelic series)"
same,binding signal,[17],"8.4 upbm affinity estimate (log intensity, higher = more binding, comparable within an allelic series)"
same,binding signal,[12],"13.5 upbm affinity estimate (log intensity, higher = more binding, comparable within an allelic series)"
same,binding signal,[18],"8.44 upbm affinity estimate (log intensity, higher = more binding, comparable within an allelic series)"
same,binding signal,[13],"13.1 upbm affinity estimate (log intensity, higher = more binding, comparable within an allelic series)"
same,binding signal,[14],"10.8 upbm affinity estimate (log intensity, higher = more binding, comparable within an allelic series)"
same,binding signal,[15],"13 upbm affinity estimate (log intensity, higher = more binding, comparable within an allelic series)"
same,binding signal,[19],"8.77 upbm affinity estimate (log intensity, higher = more binding, comparable within an allelic series)"
same,binding signal,[4],"12.7 upbm affinity estimate (log intensity, higher = more binding, comparable within an allelic series)"
same,binding signal,[16],"13.1 upbm affinity estimate (log intensity, higher = more binding, comparable within an allelic series)"
ATTACGTA,binding signal,[1],"10.3 upbm affinity estimate (log intensity, higher = more binding, comparable within an allelic series)"
same,binding signal,[4],"10.3 upbm affinity estimate (log intensity, higher = more binding, comparable within an allelic series)"
AATTAGCT,binding signal,[1],"10.5 upbm affinity estimate (log intensity, higher = more binding, comparable within an allelic series)"
same,binding signal,[20],"11.7 upbm affinity estimate (log intensity, higher = more binding, comparable within an allelic series)"
same,binding signal,[6],"11.7 upbm affinity estimate (log intensity, higher = more binding, comparable within an allelic series)"
same,binding signal,[9],"11.4 upbm affinity estimate (log intensity, higher = more binding, comparable within an allelic series)"
same,binding signal,[17],"11.5 upbm affinity estimate (log intensity, higher = more binding, comparable within an allelic series)"
same,binding signal,[18],"11.1 upbm affinity estimate (log intensity, higher = more binding, comparable within an allelic series)"
same,binding signal,[19],"12.1 upbm affinity estimate (log intensity, higher = more binding, comparable within an allelic series)"
same,binding signal,[4],"10.6 upbm affinity estimate (log intensity, higher = more binding, comparable within an allelic series)"
AAGTGGCT,binding signal,[1],"12.5 upbm affinity estimate (log intensity, higher = more binding, comparable within an allelic series)"
same,binding signal,[5],"12.5 upbm affinity estimate (log intensity, higher = more binding, comparable within an allelic series)"
same,binding signal,[8],"12.9 upbm affinity estimate (log intensity, higher = more binding, comparable within an allelic series)"
same,binding signal,[10],"12.4 upbm affinity estimate (log intensity, higher = more binding, comparable within an allelic series)"
same,binding signal,[11],"11.8 upbm affinity estimate (log intensity, higher = more binding, comparable within an allelic series)"
same,binding signal,[12],"13.4 upbm affinity estimate (log intensity, higher = more binding, comparable within an allelic series)"
same,binding signal,[13],"13 upbm affinity estimate (log intensity, higher = more binding, comparable within an allelic series)"
same,binding signal,[14],"10.6 upbm affinity estimate (log intensity, higher = more binding, comparable within an allelic series)"
same,binding signal,[15],"12.8 upbm affinity estimate (log intensity, higher = more binding, comparable within an allelic series)"
same,binding signal,[4],"12.4 upbm affinity estimate (log intensity, higher = more binding, comparable within an allelic series)"
same,binding signal,[16],"12.9 upbm affinity estimate (log intensity, higher = more binding, comparable within an allelic series)"
GGCACTTA,binding signal,[1],"13.1 upbm affinity estimate (log intensity, higher = more binding, comparable within an allelic series)"
same,binding signal,[5],"12.7 upbm affinity estimate (log intensity, higher = more binding, comparable within an allelic series)"
same,binding signal,[8],"13.1 upbm affinity estimate (log intensity, higher = more binding, comparable within an allelic series)"
same,binding signal,[10],"12.6 upbm affinity estimate (log intensity, higher = more binding, comparable within an allelic series)"
same,binding signal,[11],"12.1 upbm affinity estimate (log intensity, higher = more binding, comparable within an allelic series)"
same,binding signal,[12],"13.8 upbm affinity estimate (log intensity, higher = more binding, comparable within an allelic series)"
same,binding signal,[13],"13.2 upbm affinity estimate (log intensity, higher = more binding, comparable within an allelic series)"
same,binding signal,[14],"11.4 upbm affinity estimate (log intensity, higher = more binding, comparable within an allelic series)"
same,binding signal,[15],"13.3 upbm affinity estimate (log intensity, higher = more binding, comparable within an allelic series)"
same,binding signal,[4],"13 upbm affinity estimate (log intensity, higher = more binding, comparable within an allelic series)"
same,binding signal,[16],"13.4 upbm affinity estimate (log intensity, higher = more binding, comparable within an allelic series)"
